We go through 35 compounds from PubChem BioAssay (NCATS).

Several values for one entry are separate records, joined by “and”; a condition that tells them apart may be missing. Identical values can stand only once. Inconclusive results are not listed. Activity calls are given as the source filed them. Calls come from the whole dose curve; as a rule, active = well fitted curve in the direction sought with a large enough effect; inconclusive = small, poorly fitted or top-dose-only effect, or another doubt; inactive = no such curve, though single readings can be large or run the other way.
% is set by controls: 0 for no effect and ±100 for the full control effect; potency is the fitted concentration of half-maximal effect.

The nature of this test: qHTS Assay for Identifying Gametocytocidal Compounds (AID 743244).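 For max response: actives lower the fluorescent signal which means gametocytes are killed.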 The following applies: P. falciparum 3D7 stage III-V gametocytes, alamarBlue, 72 h; max response: hits give low values. The method, boiled down: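 Viability read-out was resazurin reduction (alamarBlue, 24 h) measured at Ex 525/Em 598 nm. Beforehand, late-stage (III-V) 3D7 P. falciparum gametocytes at 20,000 cells/well were incubated with compound 72 h at 37C under 5% CO2.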
A general note: qHTS replaces the single test concentration by a dilution series.
Turning to `NC(=O)C(c1ccccc1)(c1ccccc1)[C@@H]1CCN(CCc2ccc3c(c2)CCO3)C1`, the max response was -5.51% (inactive).
With `NC(N)=NC(=O)c1nc(Cl)c(N2CCCCCC2)nc1N`, the Potency was 891 nM (active).
In the case of `O=C1O/C(=C/Br)CCC1c1cccc2ccccc12` (stereo not given), the max response is 7.23% (inactive).
On the same count and under the same terms, to `CC(=O)/C=C1\C(=O)N(C)c2ccccc21` belongs -11.9% (inactive); to `C[C@@H](NC(=O)/C(C#N)=C/c1ccc(O)c(O)c1)c1ccccc1`, 3.77% (inactive); to `NO`, -10.7% (inactive).
On the same count and under the same terms, to `Nc1cc(-c2ccncc2)c[nH]c1=O` belongs 14.6% (inactive).
In the case of `CC12C(=O)OC(=O)C1(C)C1CCC2O1` (stereo not given), the max response was 3.18% (inactive).
Same read-out and setting: to `CCCCCCCCCCCCCCCCCC(=O)NCC(COP(=O)([O-])OCC[N+](C)(C)C)OCC` (stereo not given) belongs 4.32% (inactive).
As for `Cc1ccc(S(=O)(=O)/C=C/C#N)cc1`, the Potency is 3550 nM (active).
On to `c1ccc2sc(SSc3nc4ccccc4s3)nc2c1`, for which the max response is 10.7% (inactive).
The same measure, in the same setting: to `N=c1ccn2c(n1)O[C@H]1[C@H](O)[C@@H](CO)O[C@H]12` belongs 8.89% (inactive).
Still for that read-out and setting: next, `COC(=O)C1=C(C)NC(C)=C(C(=O)OCC(C)=O)C1c1ccccc1[N+](=O)[O-]` (stereo not given): 14.8% (inactive); `CNC(=O)[C@H]1O[C@@H](n2cnc3c(NCc4ccc(N)cc4)ncnc32)[C@H](O)[C@@H]1O`: 6.14% (inactive).
With `CN(C)[C@@H]1C(=O)C(C(=O)NCN2CCCC2)=C(O)[C@@]2(O)C(=O)C3=C(O)c4c(O)cccc4[C@@](C)(O)C3C[C@@H]12` (stereo not given in full), the max response was 6.22% (inactive) and 1.93% (inactive).
The same measure, in the same setting: to `CCCCCCCCc1ccc(-c2ccc(C(=O)O)cc2)cc1` belongs 11.5% (inactive).
For `CCCCCCOc1ccccc1C(N)=O`, the max response was -0.639% (inactive).
The same measure, in the same setting: to `O=C1NC(=O)/C(=C/c2ccc(-c3ccc(F)cc3O)o2)S1` belongs -4.42% (inactive).
Consider `O=[N+]([O-])c1ccc(CSc2ncnc3c2ncn3[C@@H]2O[C@H](CO)[C@@H](O)[C@H]2O)cc1`, for which the max response was 17.7% (inactive).
Consider `COc1cc(OC)c(/C=C2/C(=O)Nc3ccccc32)c(OC)c1`, for which the max response is 33.5% (inactive).
For `CCCC1(C)C(C#N)(C#N)C1(C#N)C#N`, the Potency was 2240 nM (active).
Regarding `O=C(OCc1ccccc1)c1ccccc1`, the max response was -5.44% (inactive).
Still for that read-out and setting: to `O=C(c1ccc(OCCCc2cnc[nH]2)cc1)C1CC1` belongs 42% (inactive); to `CN(C)c1nc(N)c(C(=O)N=C(N)N)nc1Cl`, 11% (inactive).
As for `CC1(C)S[C@@H]2[C@H](NC(=O)[C@H](N)c3ccccc3)C(=O)N2[C@H]1C(=O)O`, the max response was 0.735% (inactive).
Still for that read-out and setting: to `Cc1onc(-c2c(F)cccc2Cl)c1C(=O)N[C@@H]1C(=O)N2[C@@H]1SC(C)(C)[C@@H]2C(=O)O` belongs 16.8% (inactive) and -3.16% (inactive).
With `NC[C@H]1O[C@@H](n2cnc3c(N)ncnc32)[C@H](O)[C@@H]1O`, the max response is -2.15% (inactive).
Regarding `CCCOC(=O)c1ccc(O)cc1`, the max response was -1.64% (inactive) and -4.63% (inactive).
Still for that read-out and setting: next, `Nc1nc(Cl)nc2c1ncn2[C@@H]1O[C@H](CO)[C@@H](O)[C@H]1O`: 6.66% (inactive); `O=C(CCN1CCN(CCO)CC1)N1c2ccccc2Sc2ccc(C(F)(F)F)cc21`: -4.95% (inactive).
As to `O=[N+]([O-])c1ccc2c(c1)S(=O)(=O)C=C2`, the Potency was 1000 nM (active).
Consider `CNc1ncnc2c1ncn2[C@@H]1O[C@H](CO)[C@@H](O)[C@H]1O`, for which the max response was 31.8% (inactive).
As for `N.N.N.N.N.N.N.N.N.N.N.N.N.N.O.O.[Ru+4].[Ru+5].[Ru+5]`, the Potency was 935 nM (active).
Regarding `CC(C)OC(=O)c1cc(C(=O)OC(C)C)cc([N+](=O)[O-])c1`, the max response is 4.99% (inactive).
Regarding `CC1(C)S[C@@H]2[C@H](NC(=O)[C@H](N)c3ccc(O)cc3)C(=O)N2[C@H]1C(=O)O`, the max response was 4.64% (inactive) and 10.7% (inactive).
